Assay [1] in a line: Nuclear factor erythroid 2-related factor 2/antioxidant responsive element (Nrf2/ARE) small molecule agonists: qHTS cell viability counter screen in human keratinocytes (AID 1919968; active = well fitted curve in the direction sought with a large enough effect in the repeat runs; an effect the other way counts as inactive or inconclusive; note: nearly all actives have a fitted effect of over 55% in size). Summed up: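 Viability counter-screen: KeratinoSens reporter cells, DMSO-delivered compounds, 23 h at 37 C, CellTiter-Fluor fluorescence.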
A general note: qHTS replaces the single test concentration by a dilution series.

Assay [2] can be described thus: Nuclear factor erythroid 2-related factor 2/antioxidant responsive element (Nrf2/ARE) small molecule agonists: luciferase reporter gene qHTS assay in human keratinocytes (AID 1919969). Note: nearly all actives have a fitted effect of over 35% in size. Background: In a reporter assay the amount or activity of a reporter protein is the signal.
In assay [3] the target is Gonadotropin-releasing hormone receptor (Homo sapiens) (UniProt P30968). In words: Human gonadotropin-releasing hormone receptor (GnRHR) small molecule agonists, calcium flux assay in GnRHR-HEK293 cells (AID 1920063). Note: nearly all actives have a fitted effect of over 35% in size. A digest of the protocol:
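Tox21-format agonist screen using human GnRHR-expressing HEK293 cells and a fluorescent calcium dye; kinetic 3-min fluorescence reading after compound addition, 15-point concentration series run in triplicate.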
For orientation: A change in cytosolic calcium serves as a functional read-out for many receptors and channels.

For assay [4], the target named is KiSS-1 receptor (Homo sapiens) (UniProt Q969F8). In words: Human kisspeptin (KISS1R) small molecule agonists, calcium flux assay in KISS1R-HEK293 cells (AID 1920064; active = well fitted curve in the direction sought with a large enough effect in the repeat runs; an effect the other way counts as inactive or inconclusive). A digest of the protocol:
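Intracellular calcium mobilization in KISS1R-HEK293 cells was recorded by fluorescence (Ex/Em 480/540) for 3 min following compound addition to cells pre-loaded 1 h with calcium dye.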

A short description of assay [5]: G protein-coupled receptor (GPCR) small molecule agonists, calcium flux assay: HEK293 wild type cell line counter screen (AID 1920065). Summed up: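 In this agonist-mode screen, ATP is the positive control and DMSO the vehicle. Cells grow 18 h before a 1 h dye incubation at 37 C; signal is taken at Ex/Em 480/540 over 3 min.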
Assay [6] can be described thus: p53 small molecule agonists, cell-based qHTS assay with rat liver microsomes (AID 1963578). Summed up:
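Rat liver microsome activation: microsomes 0.5 mg/mL, NADPH 0.5 mg/mL final; p53RE-bla cells, 16 h 37 C; LiveBLAzer readout, 2 h RT dark.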

Assay [7] in a line: p53 small molecule agonists, cell-based qHTS assay with human liver microsomes: qHTS cell viability counter screen (AID 1963579). Note: nearly all actives have a fitted effect of over 45% in size. A digest of the protocol:
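Luminescent CellTiter-Glo read-out, 30 min at room temperature, gauged cytotoxicity in p53RE-bla cells exposed 16 h at 37 C to DMSO-dissolved compounds with metabolic activation by human liver microsomes and NADPH, each 0.5 mg/mL final.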

The nature of assay [8]: p53 small molecule agonists, cell-based qHTS assay with rat liver microsomes: qHTS cell viability counter screen (AID 1963580). Note: nearly all actives have a fitted effect of over 45% in size. A digest of the protocol: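 HCT-116 p53RE-bla, 4,000 cells/well, 5 h pre-incubation; cpd + rat liver microsomes 0.5 mg/mL + NADPH 0.5 mg/mL (final); 16 h, 37 C; CellTiter-Glo, 30 min RT; luminescence.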
Assay [9] can be described thus: p53 small molecule agonists, cell-based qHTS assay: qHTS cell viability counter screen (AID 1963581). Note: nearly all actives have a fitted effect of over 45% in size. Summed up: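 Compounds are pinned onto HCT-116 p53RE-bla cells and left 16 h at 37 C. Following the reporter FRET read, ATP is quantified by CellTiter-Glo luminescence after 30 min at room temperature.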
Assay [10] in a line: p53 small molecule agonists, cell-based qHTS assay (AID 1963582; active = well fitted activation curve with a large enough effect in the signal ratio in the repeat runs, not every such curve was filed as active; the % refers to the signal ratio). A digest of the protocol:
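Agonist activity was scored from beta-lactamase FRET fluorescence in p53RE-bla cells treated 16 h at 37 C with compounds in DMSO, substrate incubation being 2 h at room temperature.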

For assay [11], the target named is 5-hydroxytryptamine receptor 2A (Homo sapiens) (UniProt P28223). Description: 5-hydroxytryptamine receptor 2A (HTR2A) small molecule antagonists, cell-based qHTS assay (AID 1963586). Note: nearly all actives have a fitted effect of over 45% in size. Note: potency is the fitted concentration of half-maximal effect. Summed up:
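Antagonist-mode intracellular calcium assay: DOI (4 nM) added after 5 min compound pre-incubation at room temperature to dye-loaded HTR2A-CHO cells. Fluorescence followed for 3 min, sampled every second.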

Assay [12] shares this target. Description: 5-hydroxytryptamine receptor 2A (HTR2A) small molecule agonists, cell-based qHTS assay (AID 1963587). Note: nearly all actives have a fitted effect of over 30% in size. Note: potency is the fitted concentration of half-maximal effect. Summed up:
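Kinetic calcium-flux fluorescence (2 min, 1 sec intervals) after compound addition in agonist mode. HTR2A-CHO cells were cultured 18 h, then dye-loaded 1 h at 37 C.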

Assay [13] has as its target Muscarinic acetylcholine receptor M1 (Homo sapiens) (UniProt P11229). In words: Cholinergic receptor muscarinic 1 (CHRM1) small molecule antagonists, cell-based qHTS assay (AID 1963588). Note: nearly all actives have a fitted effect of over 40% in size. Note: potency is the fitted concentration of half-maximal effect. A digest of the protocol: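 CHRM1-CHO calcium-flux assay, antagonist mode. Cells were seeded 18 h, dye-loaded 1 h at 37 C and given compound for 5 min at RT, then acetylcholine was added at 50nM. FDSS fluorescence was read 3 min; 15 concentrations, three runs.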

The target is the same in assay [14]. Description: Cholinergic receptor muscarinic 1 (CHRM1) small molecule agonists, cell-based qHTS assay (AID 1963589). Note: nearly all actives have a fitted effect of over 35% in size. Summed up:
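Stable CHRM1-CHO cells (human receptor) were incubated 18 h, dye-loaded for 1 h at 37 C and exposed to test compounds for agonist activity, with calcium-dependent fluorescence followed kinetically.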

Assay [15] in a line: cAMP Responsive Elements (CRE) small molecule agonists, cell-based qHTS assay (AID 1963590). A digest of the protocol:
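FRET-based beta-lactamase readout (LiveBLAzer B/G, 2 h RT) quantified CRE activation in HEK 293T CRE-bla cells after 3 h treatment with DMSO-dissolved compounds.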

Assay [16] can be described thus: cAMP Responsive Elements (CRE) small molecule antagonists, cell-based qHTS assay (AID 1963591; active = well fitted inhibition curve with a large enough effect in the signal ratio in the repeat runs, not every such curve was filed as active; the % refers to the signal ratio). Summed up: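 qHTS in CRE-bla HEK 293T cells: compound in DMSO, then 0.25 uM NKH477 (final), 3 h at 37 °C/5% CO2; beta-lactamase FRET read-out after 2 h substrate incubation.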
Assay [17] concerns the target Beta-2 adrenergic receptor (Homo sapiens) (UniProt P07550). In words: Adrenergic beta2 receptor (ADRB2) small molecule antagonists, cell-based qHTS assay (AID 1963592). Note: series mostly up to about 92 µM; nearly all actives have a fitted effect of over 50% in size. A digest of the protocol: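 Cells (CHO, stable ADRB2 overexpression) incubated 18-20hr at 37C; compounds added from DMSO; agonist mix (1nM isoproterenol, 100uM IBMX, 25uM Ro-20-1724) added; 0.5hr RT; d2-cAMP and anti-cAMP-cryptate added; 1hr RT; 665/615 nm read.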

Assay [18] deals with D(2) dopamine receptor (Homo sapiens) (UniProt P14416). Description: Dopamine D2 receptor (DRD2) small molecule agonists, cell-based qHTS assay (AID 1963594). Note: nearly all actives have a fitted effect of over 35% in size. A digest of the protocol: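 cAMP accumulation in DRD2-HEK293 cells measured by HTRF after 1 h detection; compounds added 10 min before NKH477 (200nM […]) forskolin-analogue stimulation, 30 min at room temperature, with Ro20-1724 present at 0.1 mM final.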
Sequence of D(2) dopamine receptor (Homo sapiens) (P14416 whole entry, looked up): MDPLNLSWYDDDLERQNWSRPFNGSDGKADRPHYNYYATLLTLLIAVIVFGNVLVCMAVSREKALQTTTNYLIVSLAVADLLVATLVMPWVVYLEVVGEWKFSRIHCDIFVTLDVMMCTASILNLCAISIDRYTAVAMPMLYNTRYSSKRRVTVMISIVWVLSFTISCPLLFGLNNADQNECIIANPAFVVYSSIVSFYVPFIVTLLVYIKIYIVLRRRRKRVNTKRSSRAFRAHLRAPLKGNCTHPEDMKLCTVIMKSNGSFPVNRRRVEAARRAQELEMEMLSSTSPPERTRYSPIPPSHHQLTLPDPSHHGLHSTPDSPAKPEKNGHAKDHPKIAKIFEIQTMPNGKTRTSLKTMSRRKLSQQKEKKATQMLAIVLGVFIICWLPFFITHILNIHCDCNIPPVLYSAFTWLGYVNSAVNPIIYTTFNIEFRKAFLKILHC

Assay [19] shares this target. In words: Dopamine D2 receptor (DRD2) small molecule antagonists, cell-based qHTS assay (AID 1963595; active = well fitted inhibition curve with a large enough effect in the signal ratio in the repeat runs, with a control signal flat; the % refers to the signal ratio). Summed up: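 HEK293 cells stably expressing DRD2, preincubated with 0.1 mM Ro20-1724 and compounds 10 min, were stimulated with 200 nM NKH477 plus 12 nM quinpirole for 30 min at room temperature; cAMP measured by HTRF (665/620 nm).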
The target of assay [20] is Beta-2 adrenergic receptor (Homo sapiens) (UniProt P07550). Description: Adrenergic beta2 receptor (ADRB2) small molecule agonists, cell-based qHTS assay (AID 1963593).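 Note: CHO cells stably overexpressing human ADRB2.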 A digest of the protocol: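 CHO cells stably over-expressing ADRB2 were plated overnight at 37C, then dosed with compounds plus a stimulation mix containing 100uM IBMX and 25uM Ro-20-1724 for 0.5hr at room temperature. cAMP was measured by HTRF competition, 1hr.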
Sequence of Beta-2 adrenergic receptor (Homo sapiens) (P07550 whole entry, looked up): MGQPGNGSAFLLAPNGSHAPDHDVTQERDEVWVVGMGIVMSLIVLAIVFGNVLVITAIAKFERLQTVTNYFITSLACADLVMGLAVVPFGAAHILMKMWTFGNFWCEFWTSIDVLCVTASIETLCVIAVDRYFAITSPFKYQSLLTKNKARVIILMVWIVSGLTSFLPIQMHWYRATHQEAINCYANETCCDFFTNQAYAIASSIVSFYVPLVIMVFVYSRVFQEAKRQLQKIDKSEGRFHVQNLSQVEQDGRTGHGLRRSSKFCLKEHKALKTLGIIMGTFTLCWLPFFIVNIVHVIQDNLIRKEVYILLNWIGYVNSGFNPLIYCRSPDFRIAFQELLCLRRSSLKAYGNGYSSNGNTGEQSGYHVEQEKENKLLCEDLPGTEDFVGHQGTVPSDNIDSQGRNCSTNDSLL

Values without a mark were called inactive. Inconclusive results are not listed. Calls of active or inactive are those of the source. Unless noted, calls come from the whole dose curve.

Sequence of 5-hydroxytryptamine receptor 2A (Homo sapiens) (P28223 whole entry, looked up): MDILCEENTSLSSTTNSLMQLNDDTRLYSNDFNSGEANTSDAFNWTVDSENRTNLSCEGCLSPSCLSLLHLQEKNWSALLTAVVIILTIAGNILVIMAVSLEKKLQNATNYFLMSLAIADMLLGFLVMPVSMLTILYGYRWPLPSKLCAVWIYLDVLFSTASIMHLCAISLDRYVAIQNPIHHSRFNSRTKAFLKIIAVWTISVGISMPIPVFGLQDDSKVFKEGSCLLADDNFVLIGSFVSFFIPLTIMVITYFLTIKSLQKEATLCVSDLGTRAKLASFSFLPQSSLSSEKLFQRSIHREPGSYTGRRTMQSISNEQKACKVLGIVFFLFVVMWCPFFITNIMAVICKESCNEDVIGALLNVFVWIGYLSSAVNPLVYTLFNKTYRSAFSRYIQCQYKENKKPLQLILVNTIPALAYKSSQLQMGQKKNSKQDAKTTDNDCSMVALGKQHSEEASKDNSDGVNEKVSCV
Sequence of Gonadotropin-releasing hormone receptor (Homo sapiens) (P30968 whole entry, looked up): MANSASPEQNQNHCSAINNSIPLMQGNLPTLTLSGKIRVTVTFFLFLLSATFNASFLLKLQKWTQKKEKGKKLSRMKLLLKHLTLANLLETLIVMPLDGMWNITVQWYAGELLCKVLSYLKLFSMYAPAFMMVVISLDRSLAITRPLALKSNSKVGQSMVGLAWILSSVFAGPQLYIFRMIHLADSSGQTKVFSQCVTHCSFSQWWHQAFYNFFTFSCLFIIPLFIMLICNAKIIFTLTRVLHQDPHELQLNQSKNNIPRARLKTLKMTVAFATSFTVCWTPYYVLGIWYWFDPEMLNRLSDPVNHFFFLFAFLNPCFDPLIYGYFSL
Sequence of KiSS-1 receptor (Homo sapiens) (Q969F8 whole entry, looked up): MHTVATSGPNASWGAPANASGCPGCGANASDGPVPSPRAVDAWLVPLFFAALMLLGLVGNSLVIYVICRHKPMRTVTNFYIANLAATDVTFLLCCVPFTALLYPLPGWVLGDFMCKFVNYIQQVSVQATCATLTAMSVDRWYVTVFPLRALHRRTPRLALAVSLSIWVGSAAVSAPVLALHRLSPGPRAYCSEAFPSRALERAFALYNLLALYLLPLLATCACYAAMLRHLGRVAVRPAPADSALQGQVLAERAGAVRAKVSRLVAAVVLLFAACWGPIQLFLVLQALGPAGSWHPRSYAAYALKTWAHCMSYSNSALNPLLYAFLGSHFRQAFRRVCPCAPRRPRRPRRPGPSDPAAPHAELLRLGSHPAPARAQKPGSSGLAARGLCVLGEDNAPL
Sequence of Muscarinic acetylcholine receptor M1 (Homo sapiens) (P11229 whole entry, looked up): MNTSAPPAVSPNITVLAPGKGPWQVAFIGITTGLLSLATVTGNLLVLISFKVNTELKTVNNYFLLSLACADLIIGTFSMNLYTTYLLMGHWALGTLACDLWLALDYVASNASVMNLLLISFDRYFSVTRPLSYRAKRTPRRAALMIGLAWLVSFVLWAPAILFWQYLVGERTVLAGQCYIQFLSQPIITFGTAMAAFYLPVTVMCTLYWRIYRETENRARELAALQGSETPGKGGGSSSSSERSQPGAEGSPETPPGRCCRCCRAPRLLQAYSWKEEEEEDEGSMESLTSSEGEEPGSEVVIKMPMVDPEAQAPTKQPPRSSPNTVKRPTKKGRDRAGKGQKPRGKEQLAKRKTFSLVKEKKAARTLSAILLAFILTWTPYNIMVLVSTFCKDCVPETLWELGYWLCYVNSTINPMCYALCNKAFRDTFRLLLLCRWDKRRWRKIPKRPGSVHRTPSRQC

As for `Clc1ccc(Nc2nnc(Cc3ccncc3)c3ccccc23)cc1`, the Potency entry in [1], in [2], in [3], in assay [4], in [5] and in [6] was “inactive” in each case. Moreover, the Potency entry in assay [7], in assay [8], in assay [9], in [10], in assay [12] and in assay [14] was “inactive” throughout. The Potency result in assay [15], in [16], in [17], in [18] and in assay [19] was “inactive” in each case. The Potency in assay [11] and in [13] was 18.3 µM (active) throughout.

On to `COc1ccc(S(=O)(=O)Nc2nnc(CC(C)C)s2)cc1`, for which the Potency entry in assay [1], in [2], in assay [3], in assay [4], in assay [5] and in [6] was “inactive” throughout. Further, the Potency entry in [7], in assay [8], in [9], in assay [10], in assay [13] and in [14] was “inactive” in each case. Moreover, the Potency result in assay [15], in [16], in assay [17], in assay [20], in assay [18] and in assay [19] was “inactive” throughout.

Regarding `CCCC(CCC)(C(=O)OCC)C(=O)OCC`, the Potency entry in [1], in [2], in [3], in assay [4], in [5] and in assay [6] was “inactive” each time. Moreover, the Potency result in assay [7], in [8], in [9], in assay [10], in assay [13] and in [14] was “inactive” throughout. Moreover, the Potency result in assay [15], in assay [16], in assay [17] and in assay [19] was “inactive” in each case. For the same compound, the figures for the Potency in [11] and in [12] were 3.26 µM (active) and 1.69 µM (active), respectively.

In the case of `Cc1coc2ccccc2c1=O`, the Potency result in [1], in assay [2], in assay [3], in [4], in assay [5] and in assay [6] was “inactive” in each case. In addition, the Potency entry in assay [7], in assay [8], in [9], in assay [10], in [11] and in assay [13] was “inactive” in each case. Further, the Potency result in assay [14], in [15], in [16], in assay [17], in assay [20] and in [18] was “inactive” each time. Further, the Potency entry in assay [19] is “inactive”.

`CCCCCC1Nc2cc(C(F)(F)F)c(S(N)(=O)=O)cc2S(=O)(=O)N1` (stereo not given): the Potency entry in assay [1], in [2], in [3], in assay [4], in [5] and in assay [6] was “inactive” in each case. The Potency entry in assay [7], in [8], in assay [9], in [10], in [12] and in assay [13] was “inactive” throughout. For the same compound, the Potency result in assay [14], in assay [17], in [20], in assay [18] and in assay [19] was “inactive” in each case.

Consider `CCOC(=O)Nc1ccc2c(c1)N(C(=O)CCN1CCOCC1)c1ccccc1S2`, for which the Potency result in assay [1], in assay [2], in [3], in [4], in assay [5] and in assay [6] was “inactive” each time. Further, the Potency entry in assay [7], in [8], in assay [9], in [10], in [12] and in assay [14] was “inactive” throughout. Besides, the Potency result in assay [15], in assay [17], in [20], in assay [18] and in [19] was “inactive” each time. In addition, in assay [13], the Potency is 0.918 µM (active).

As to `O=C(O)Cn1cnnn1`, the Potency result in assay [1], in assay [2], in [3], in assay [4], in assay [5] and in [6] was “inactive” throughout. Also, the Potency result in assay [7], in [8], in [9], in [11], in assay [12] and in assay [13] was “inactive” each time. Also, the Potency entry in assay [14], in assay [16], in [20] and in assay [18] was “inactive” each time.

(Values after PubChem BioAssay (Tox21).)
